We go through 39 compounds from PubChem BioAssay (NCATS).

For part of these data: Entries with a potency or affinity are not part of this list. Calls of active or inactive are those of the source. Calls follow the shape of the full dose curve.

For one experiment the following is noted: Ebola virus entry assay, blue channel fluorescence.
Regarding `CN1[C@@H]2CCC[C@@H]1CC(NC(=O)c1nn(C)c3ccccc13)C2` (stereo partly specified), the result was inactive.

`CO[C@H]1C[C@@H]2CC[C@@H](C)[C@@](O)(O2)C(=O)C(=O)N2CCCC[C@@H]2C(=O)O[C@H]([C@@H](C)C[C@@H]2CC[C@H](O)[C@H](OC)C2)CC(=O)[C@H](C)C=C(C)[C@@H](O)[C@@H](OC)C(=O)[C@H](C)C[C@H](C)C=CC=CC=C1C`: the compound was called inactive.

In the case of `CC(C)CN(C[C@@H](O)[C@H](Cc1ccccc1)NC(=O)O[C@H]1CO[C@H]2OCC[C@H]21)S(=O)(=O)c1ccc(N)cc1`, the outcome was inactive.

Take `CC(=O)NCCCS(=O)(=O)O`: the outcome was inactive.

On to `COc1cc(Br)c(C[N+]2(CCOCCC3CCC4CC3C4(C)C)CCOCC2)cc1OC` (stereo unspecified), for which the result was inactive.

Regarding `CC(C)CN(C[C@@H](O)[C@H](Cc1ccccc1)NC(=O)O[C@@H]1CCOC1)S(=O)(=O)c1ccc(N)cc1`, the outcome was inactive.

Turning to `CO/N=C(/C(=O)N[C@@H]1C(=O)N2C(C(=O)O)=C(COC(N)=O)CS[C@H]12)c1ccco1`, the compound was called inactive.

In the case of `Cc1nnc2n1-c1ccc(Cl)cc1C(c1ccccc1Cl)=NC2`, the compound was classed as inactive.

One may read the AC50 as the concentration at which the activity in the assay is half-maximal. Turning to `CN1CCN(CCC=C2c3ccccc3Sc3ccc(S(=O)(=O)N(C)C)cc32)CC1`, the AC50 was 4.47 µM (active).

As for `CN1CCN(C(c2ccccc2)c2ccc(Cl)cc2)CC1` (stereo unspecified), the AC50 was 12.6 µM (active).

With `CCN1CC(CCN2CCOCC2)C(c2ccccc2)(c2ccccc2)C1=O` (stereo unspecified), the outcome was inactive.

In the case of `CN/C(=C\[N+](=O)[O-])NCCSCc1csc(CN(C)C)n1`, the compound was classed as inactive.

For a further experiment the following is noted: Ebola virus entry assay, green fluorescence channel.
Turning to `COc1cc(C)c(/C=C/C(C)=C/C=C/C(C)=C/C(=O)O)c(C)c1C`, the result was inactive.

For the compound `CN[C@@H](C)Cc1ccccc1`, the call was inactive.

`CCCc1nc(C(C)(C)O)c(C(=O)OCc2oc(=O)oc2C)n1Cc1ccc(-c2ccccc2-c2nn[nH]n2)cc1`: the result was inactive.

In the case of `CO/N=C(\C(=O)N[C@@H]1C(=O)N2C(C(=O)O)=C(COC(C)=O)CS[C@H]12)c1csc(N)n1` (stereo in doubt), the call was inactive.

Regarding `Cc1noc(NS(=O)(=O)c2ccc(N)cc2)c1C`, the compound was called inactive.

Consider `COc1cc([C@@H]2c3cc4c(cc3C(O[C@@H]3O[C@@H]5CO[C@@H](C)O[C@H]5[C@H](O)[C@H]3O)C3COC(=O)[C@@H]32)OCO4)cc(OC)c1OP(=O)(O)O` (stereo partly specified), for which the compound was classed as inactive.

As for `CC(C)[C@H](N)C(=O)OCC(CO)OCn1cnc2c(=O)[nH]c(N)nc21` (stereo partly specified), the result was inactive.

Regarding `CC(C)NCC(O)c1ccc(NS(C)(=O)=O)cc1` (stereo unspecified), the call was inactive.

In the case of `CC[C@H]1OC(=O)[C@H](C)[C@@H](O[C@H]2C[C@@](C)(OC)[C@@H](O)[C@H](C)O2)[C@H](C)[C@@H](O[C@@H]2O[C@H](C)C[C@H](N(C)C)[C@@H]2O)[C@](C)(O)C[C@@H](C)CN(C)[C@H](C)[C@@H](O)[C@]1(C)O`, the result was inactive.

Consider `CCNC(=O)[C@@H]1CCCN1C(=O)[C@H](CCCN=C(N)N)NC(=O)[C@H](CC(C)C)NC(=O)[C@@H](CC(C)C)NC(=O)[C@H](Cc1ccc(O)cc1)NC(=O)[C@H](CO)NC(=O)[C@H](Cc1c[nH]c2ccccc12)NC(=O)[C@H](Cc1cnc[nH]1)NC(=O)[C@@H]1CCC(=O)N1`, for which the compound was classed as inactive.

With `NC(=O)CC[C@@H]1NC(=O)[C@H](Cc2ccccc2)NC(=O)[C@H](Cc2ccc(O)cc2)NC(=O)[C@@H](N)CSSC[C@@H](C(=O)N2CCC[C@H]2C(=O)N[C@@H](CCCN=C(N)N)C(=O)NCC(N)=O)NC(=O)[C@H](CC(N)=O)NC1=O`, the outcome was inactive.

On to `CC[C@H]1OC(=O)[C@H](C)C(=O)[C@H](C)[C@@H](O[C@@H]2O[C@H](C)C[C@H](N(C)C)[C@H]2O)[C@](C)(OC)C[C@@H](C)C(=O)[C@H](C)[C@H]2N(CCCCn3cnc(-c4cccnc4)c3)C(=O)O[C@]12C`, for which the outcome was inactive.

In the case of `CC(CCc1ccccc1)NCC(O)c1ccc(O)c(C(N)=O)c1` (stereo unspecified), the outcome was inactive.

Consider `CO/N=C(\C(=O)N[C@@H]1C(=O)N2C(C(=O)O)=C(C[N+]3(C)CCCC3)CS[C@H]12)c1csc(N)n1`, for which the result was inactive.

As for `CCC(=O)NCCC1CCc2ccc3c(c21)CCO3` (stereo unspecified), the call was inactive.

As to `OC[C@H]1O[C@@H](n2cnc3c2NC=NC[C@H]3O)C[C@@H]1O`, the call was inactive.

As to `CSCC[C@H](NC(=O)[C@H](Cc1ccc(OS(=O)(=O)O)cc1)NC(=O)[C@@H](N)CC(=O)O)C(=O)NCC(=O)N[C@@H](Cc1c[nH]c2ccccc12)C(=O)N[C@@H](CCSC)C(=O)N[C@@H](CC(=O)O)C(=O)N[C@@H](Cc1ccccc1)C(N)=O`, the compound was called inactive.

As for `S=P(N1CC1)(N1CC1)N1CC1`, the compound was classed as inactive.

Consider `CC(C)c1nc(N(C)S(C)(=O)=O)nc(-c2ccc(F)cc2)c1/C=C/C(O)CC(O)CC(=O)O` (stereo unspecified), for which the compound was called inactive.

`CC[C@H](C)C(=O)O[C@H]1C[C@H](O)C=C2C=C[C@H](C)[C@H](CC[C@@H](O)C[C@@H](O)CC(=O)O)[C@H]21`: the result was inactive.

Take `CC(=O)N=c1sc(S(N)(=O)=O)nn1C`: the call was inactive.

As to `C[C@@H]1[C@H](O)[C@@H](C)/C=C/C=C\C=C\C=C\C=C\C=C\C=C\[C@H](O[C@@H]2O[C@H](C)[C@@H](O)[C@H](N)[C@@H]2O)C[C@@H]2O[C@](O)(C[C@@H](O)C[C@@H](O)[C@H](O)CC[C@@H](O)C[C@@H](O)CC(=O)O[C@H]1C)C[C@H](O)[C@H]2C(=O)O` (stereo in doubt), the compound was called inactive.

Consider `Clc1ccc2c(c1)C(c1ccccc1)=NCc1nncn1-2`, for which the result was inactive.

As for `CCC[C@@H]1C[C@@H](C(=O)N[C@@H]([C@H]2O[C@H](SC)[C@H](O)[C@@H](O)[C@H]2O)[C@H](C)Cl)N(C)C1`, the call was inactive.

As for `Nc1nc(Cl)nc2c1ncn2[C@@H]1O[C@H](CO)[C@@H](O)[C@@H]1F`, the compound was called inactive.

In the case of `CC(CCc1ccc(O)cc1)NCCc1ccc(O)c(O)c1` (stereo unspecified), the compound was called inactive.

As to `CCOC(=O)CCC(=O)O[C@H]1[C@H](O[C@@H]2[C@@H](C)[C@H](O[C@H]3C[C@@](C)(OC)[C@@H](O)[C@H](C)O3)[C@@H](C)C(=O)O[C@H](CC)[C@@](C)(O)[C@H](O)[C@@H](C)C(=O)[C@H](C)C[C@@]2(C)O)O[C@H](C)C[C@@H]1N(C)C`, the outcome was inactive.

In the case of `CN1[C@@H]2CCC[C@@H]1CC(NC(=O)c1nn(C)c3ccccc13)C2` (stereo partly specified), the outcome was inactive.

Consider `CO[C@H]1C[C@@H]2CC[C@@H](C)[C@@](O)(O2)C(=O)C(=O)N2CCCC[C@@H]2C(=O)O[C@H]([C@@H](C)C[C@@H]2CC[C@H](O)[C@H](OC)C2)CC(=O)[C@H](C)C=C(C)[C@@H](O)[C@@H](OC)C(=O)[C@H](C)C[C@H](C)C=CC=CC=C1C`, for which the call was inactive.

For `CC(C)CN(C[C@@H](O)[C@H](Cc1ccccc1)NC(=O)O[C@H]1CO[C@H]2OCC[C@H]21)S(=O)(=O)c1ccc(N)cc1`, the outcome was inactive.

As to `CC(=O)NCCCS(=O)(=O)O`, the call was inactive.

Take `COc1cc(Br)c(C[N+]2(CCOCCC3CCC4CC3C4(C)C)CCOCC2)cc1OC` (stereo unspecified): the outcome was inactive.

Take `CC(C)CN(C[C@@H](O)[C@H](Cc1ccccc1)NC(=O)O[C@@H]1CCOC1)S(=O)(=O)c1ccc(N)cc1`: the outcome was inactive.

As for `CO/N=C(/C(=O)N[C@@H]1C(=O)N2C(C(=O)O)=C(COC(N)=O)CS[C@H]12)c1ccco1`, the compound was called inactive.

As to `Cc1nnc2n1-c1ccc(Cl)cc1C(c1ccccc1Cl)=NC2`, the compound was classed as inactive.

Consider `CN1CCN(CCC=C2c3ccccc3Sc3ccc(S(=O)(=O)N(C)C)cc32)CC1`, for which the result was inactive.

`CN1CCN(C(c2ccccc2)c2ccc(Cl)cc2)CC1` (stereo unspecified): the result was inactive.

On to `CCN1CC(CCN2CCOCC2)C(c2ccccc2)(c2ccccc2)C1=O` (stereo unspecified), for which the compound was classed as inactive.

With `CN/C(=C\[N+](=O)[O-])NCCSCc1csc(CN(C)C)n1`, the call was inactive.
